This is a sample that favours compounds with a hit; in the whole collection about 2.6% have one here.
MLLE-PAM2 inh: blocks PAM2 peptide binding to the PABP1 MLLE domain; 0.36% of 360,000 active; inhibition, % at 20 µM; P11940; GST-MLLE / FITC-PAM2 fluorescence polarization; in the data active = inhibition above about 35%, passing the limit was not always enough
PHOSPHO1 block: inhibitors of human PHOSPHO1 phosphatase; Q8TCT1; recombinant PHOSPHO1, absorbance phosphatase assay; inhibition, % at 13.3 µM; 1.1% of 290,000 active; AID 1565; in the data active = inhibition above about 60%
Target sequence (Q8TCT1 whole entry, looked up): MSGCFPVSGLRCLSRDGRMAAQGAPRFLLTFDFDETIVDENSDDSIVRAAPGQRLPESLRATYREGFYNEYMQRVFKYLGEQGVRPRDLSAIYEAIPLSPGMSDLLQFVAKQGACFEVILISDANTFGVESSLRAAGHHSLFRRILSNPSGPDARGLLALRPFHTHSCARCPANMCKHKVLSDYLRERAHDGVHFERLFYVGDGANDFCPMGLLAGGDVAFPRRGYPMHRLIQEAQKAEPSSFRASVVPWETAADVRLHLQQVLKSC
PABP FP inh: PABP-poly(A) binding inhibition; P11940; PABP-poly(A) RNA binding, fluorescence polarization; inhibition, % at 35 µM; 1% of 290,000 active; AID 2014;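 note: calls also rest on retests at 20 µM and on dose response follow-up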
CRFBP-R2 block: antagonists of CRF-binding protein/CRF-R2 receptor complex; HEK293 CRF-R2/CRF-BP, CRF-induced calcium fluorescence; inhibition, % at 11.8 µM; 0.59% of 350,000 active; AID 588475;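 active = inhibition of the ligand-induced calcium signal above about 50% at the single tested concentration, limit read from the data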
eIF4H FP inh: inhibitors of RNA binding by human eIF4H. inhibition, % at 35 µM. Q15056. eIF4H fluorescence polarization binding assay. AID 2012. 0.94% of 290,000 active;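 note: calls also rest on retests at 20 µM and on dose response follow-up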
Large screens that a line does not name were inactive. Unless noted, the rule behind the calls is not given here.

CCOc1ccc(NC(=O)C(=O)NCc2ccncc2)cc1	PHOSPHO1 block 68
CS(=O)(=O)N1CCN(C(=S)NCc2ccc(Cl)cc2)CC1	PABP FP inh 4.3, eIF4H FP inh 82
O=C(NC(=S)Nc1ccccc1Cl)C1CC1	MLLE-PAM2 inh 40.9
COc1ccc(N(C(=O)c2cc3ccccc3oc2=O)C2C=CS(=O)(=O)C2)cc1 (centres undefined)	PHOSPHO1 block 60.9
O=[n+]1c2c(n([O-])c3cc(F)c(F)cc31)CCCC2	eIF4H FP inh 65.6
CCCCc1nc2ccccc2c(NC(=O)CN(CC)CC)c1CCC	CRFBP-R2 block 98
CCN(CC(=O)Nc1c(F)cccc1F)C(=O)c1nc2nc(C)cc(C)n2n1	none (no result: PHOSPHO1 block, PABP FP inh, eIF4H FP inh)
CCc1nc2ccc(C(=O)Nc3ccc(C(=O)N(C)C)cc3)cn2c1N(C)CCCc1ccccc1	none (no result: PHOSPHO1 block, PABP FP inh, CRFBP-R2 block, eIF4H FP inh)
N=C1/C(=C/c2ccc(Br)o2)C(=O)N=C2SC(CC(=O)N3CCCC3)=NN12	none (no result: PABP FP inh, eIF4H FP inh)
CC#CCCC(=O)N1C=Cc2ccccc2C1C#N (centres undefined)	CRFBP-R2 block 55.6
Cc1ccccc1-n1c(SCC(=O)c2cc(C)n(C)c2C)nnc1-c1cccnc1	PHOSPHO1 block 86
CC(=C1SC(=S)NC1=O)c1ccccc1	none (no result: PHOSPHO1 block, PABP FP inh, eIF4H FP inh)
COc1ccc2nc(SC(C)C(=O)NC3CCCC3)[nH]c2c1 (centres undefined)	none (no result: PHOSPHO1 block, PABP FP inh, eIF4H FP inh)
COc1ccc(N2CCN(S(=O)(=O)CCNC(=O)c3ccco3)CC2)cc1	none (no result: PHOSPHO1 block, PABP FP inh, eIF4H FP inh)
O=C(CSc1ccc(-c2ccco2)nn1)c1ccc(F)cc1	PABP FP inh active
O=C1NC(=S)S/C1=C\c1ccc(SCc2ccco2)o1	PHOSPHO1 block 80.1
CCOC(=O)C1CCN(C(=O)NS(=O)(=O)c2ccc(C)cc2)CC1	PABP FP inh 55, eIF4H FP inh 3.0
CCN(CC)c1ccc(NC(=O)/C=C\c2ccccc2Cl)cc1	PHOSPHO1 block 69.3
O=C(NCCc1ccccc1)C1CCCN(S(=O)(=O)c2cccs2)C1 (centres undefined)	none
O=C(NCc1ccco1)c1[nH]c(C(F)(F)F)nc1-c1ccccc1	none (no result: PHOSPHO1 block, PABP FP inh, CRFBP-R2 block, eIF4H FP inh)
C=C(CN(C)C)C(=O)c1cc(C)ccc1C	none (no result: PHOSPHO1 block, PABP FP inh, eIF4H FP inh)
CC(C)(C)OC(=O)C[C@H]1C/C=C\C[C@H](CC(=O)N[C@H](CO)Cc2ccccc2)C(=O)N2CCC[C@H]2COC1=O	none (no result: PHOSPHO1 block, PABP FP inh, eIF4H FP inh)
Cc1ccc(-n2c(N)c(-c3nc4ccccc4n3C)sc2=S)cc1	PHOSPHO1 block 69.2
Cc1ccc(NC2=C(Cl)C(=O)c3ccccc3C2=O)cc1	CRFBP-R2 block 91.2
c1ccc(NN(Cc2ccccn2)c2ccccc2)cc1	none (no result: PHOSPHO1 block, PABP FP inh, eIF4H FP inh)
ON=C1c2ccccc2-c2ccc(O)cc21	none (no result: PHOSPHO1 block, PABP FP inh, eIF4H FP inh)
Cc1c(NC(=O)Nc2cccc(C(F)(F)F)c2)c(=O)n(-c2ccccc2)n1C	PHOSPHO1 block 66
NS(=O)(=O)c1ccc(NC(=O)C2Cc3ccccc3CN2C(=O)c2ccco2)cc1 (centres undefined)	PABP FP inh 34, eIF4H FP inh 70
O=C(Nc1ccccc1Cl)c1cc(C2CCCN(S(=O)(=O)c3cccs3)C2)on1 (centres undefined)	none (no result: PHOSPHO1 block, PABP FP inh, CRFBP-R2 block, eIF4H FP inh)
CC(=O)N1CCN(S(=O)(=O)c2cccc(C(=O)N3CCN(S(=O)(=O)c4c(C)c(C)cc(C)c4C)CC3)c2)CC1	none (no result: PHOSPHO1 block, PABP FP inh, eIF4H FP inh)
COc1ccc2c(c1C)CCC(C)(C#N)C2=O (centres undefined)	none (no result: PHOSPHO1 block, PABP FP inh, eIF4H FP inh)
NC(=O)c1c(/N=C/c2cccnc2)sc2c1CCCC2	PHOSPHO1 block 77
O=C(COc1cc(Cl)ccc1Cl)Nc1ccc2[nH]c(=O)[nH]c2c1	none (no result: PHOSPHO1 block, PABP FP inh, eIF4H FP inh)
CCOC(=O)C1(C(=O)OCC)CCN(S(=O)(=O)c2ccccc2)CC1	CRFBP-R2 block 69 (no result: PHOSPHO1 block, PABP FP inh, eIF4H FP inh)
O=C(Nc1ccc(Nc2ccccc2)cc1)c1ccccc1F	none
CCCC(=O)N1CCC1(C)C(=O)NS(=O)(=O)c1ccccc1 (centres undefined)	none (no result: PHOSPHO1 block, PABP FP inh, CRFBP-R2 block, eIF4H FP inh)
COCCNC(=S)Nc1ccccc1[N+](=O)[O-]	none
CCC(c1nnc(SCC(=O)Nc2c(F)cccc2F)n1Cc1ccccc1)N(C)C (centres undefined)	CRFBP-R2 block 60
COc1ccc(/C=C2\SC(=O)N(CCCC(=O)Nc3ccc(C(=O)O)cc3)C2=O)cc1	none (no result: PHOSPHO1 block, PABP FP inh, eIF4H FP inh)
CN1CCc2c(C#N)c(N3CCCCC3)nc(NCc3ccccc3)c2C1	PABP FP inh 53, eIF4H FP inh 74
Cc1ccc(-n2nc3c(c2NC(=O)C(C)(C)C)CSC3)c(C)c1	PHOSPHO1 block 88
CCC(=O)Nc1sc2c(c1C(N)=O)CCN(Cc1ccccc1)C2	PABP FP inh 32
c1ccc(-c2nc(-c3ccccn3)nc(-c3ccccn3)n2)nc1	none
Cc1onc(-c2c(F)cccc2Cl)c1C(=O)NC(=S)NC1CCSC1=O (centres undefined)	MLLE-PAM2 inh 43.6
Cc1cc(S(=O)(=O)Nc2ccc(N(C)C)cc2)c(C)s1	PHOSPHO1 block 67
Cc1cc(C)c2nc(-c3ccccn3)cc(C(=O)n3cccn3)c2c1	PABP FP inh 61
COc1ccccc1C(=O)Nc1ccc(NC(=O)C2CCCCC2)nc1	none
COCCn1c(C)cc(C(=O)CSc2nnc(-c3cccnc3)n2-c2ccccc2F)c1C	PHOSPHO1 block 90, PABP FP inh 124
O=C1NC(=O)c2cc(Br)cc3cccc1c23	none
O=C(Nc1cccnc1)C1Cc2c(-c3cccc(F)c3)ccnc2O1 (centres undefined)	none (no result: PHOSPHO1 block, PABP FP inh, CRFBP-R2 block, eIF4H FP inh)
Cc1ccccc1C(=O)N1CCC1(C)C(=O)NC(C)C (centres undefined)	none (no result: PHOSPHO1 block, PABP FP inh, CRFBP-R2 block, eIF4H FP inh)
CC(=O)Nc1cncc(-c2cccc(C(=O)N(C)C)c2)n1	none (no result: PHOSPHO1 block, PABP FP inh, CRFBP-R2 block, eIF4H FP inh)
O=C(Nc1ccc2c(c1)OCO2)c1cc(C2CCCCN2C(=O)c2ccc(Cl)cc2)on1 (centres undefined)	none (no result: PHOSPHO1 block, PABP FP inh, CRFBP-R2 block, eIF4H FP inh)
Cc1cc(OCC(=O)Nc2ccc(N3CCN(C(=O)c4ccco4)CC3)cc2)cc(C)c1Cl	PHOSPHO1 block 72.9
Cc1cccc(NC(=S)NNC(=O)c2ccc(Br)o2)c1	PHOSPHO1 block 88
Cc1ccccc1Oc1cc(-n2ncc(Cl)c(Cl)c2=O)ncn1	CRFBP-R2 block 65
CC(=O)Nc1cc(-c2ccc(N(C)C)cc2)cn2c(-c3ccc(F)c(Cl)c3)cnc12	none (no result: PHOSPHO1 block, PABP FP inh, CRFBP-R2 block, eIF4H FP inh)
O=C(CSc1nc(-c2ccccc2)c(-c2ccccc2)o1)N1CCCCC1	none (no result: PHOSPHO1 block, PABP FP inh, eIF4H FP inh)
OC[C@@H]1CN(Cc2ccc3c(c2)OCO3)C[C@H](n2cnc3c(NC4CCCC4)ncnc32)O1	none (no result: PHOSPHO1 block, PABP FP inh, CRFBP-R2 block, eIF4H FP inh)
CCOC(=O)C1(Cc2cccc(Cl)c2)CCCN(C(=O)c2ccoc2C)C1 (centres undefined)	PHOSPHO1 block 61
NC(=S)NN=Cc1ccc(-c2ccc(S(=O)(=O)Nc3ncccn3)cc2)o1	none (no result: PHOSPHO1 block, PABP FP inh, eIF4H FP inh)
CN(Cc1ccc(F)cc1)C(=O)c1sccc1-c1ccccc1	PABP FP inh 50
COc1cnn(-c2ccccc2)c(=O)c1SCc1ccc(Cl)c(Cl)c1	PHOSPHO1 block 88

From PubChem BioAssay
